Measured values published in PubChem BioAssay AID2451 (National Center for Advancing Translational Sciences (NCATS), 2010).
In all, about 290,000 compounds went through this assay and about 2,100 (0.72%) were called active. Where a call stands in place of a potency, no number is given. Roughly 4% stayed inconclusive and do not appear here. The sample holds actives, similar compounds and a random draw of the others, so the mix is not that of the screen. Calls come from the whole dose curve; as a rule, active = well fitted inhibition curve with a large enough effect; inconclusive = small, poorly fitted or top-dose-only effect, or effect the other way; inactive = flat fitted curve, though single readings scatter.

What follows are molecules tested against Fructose-bisphosphate aldolase (Giardia intestinalis (strain ATCC 50803 / WB clone C6)) (UniProt A8B2U2) (assay: qHTS Assay for Inhibitors of Fructose-1,6-bisphosphate Aldolase from Giardia Lamblia). Conditions: purified Giardia FBPA; series mostly up to 59.6 µM.
Fructose-bisphosphate aldolase (Giardia intestinalis (strain ATCC 50803 / WB clone C6)), sequence (A8B2U2 whole entry, looked up): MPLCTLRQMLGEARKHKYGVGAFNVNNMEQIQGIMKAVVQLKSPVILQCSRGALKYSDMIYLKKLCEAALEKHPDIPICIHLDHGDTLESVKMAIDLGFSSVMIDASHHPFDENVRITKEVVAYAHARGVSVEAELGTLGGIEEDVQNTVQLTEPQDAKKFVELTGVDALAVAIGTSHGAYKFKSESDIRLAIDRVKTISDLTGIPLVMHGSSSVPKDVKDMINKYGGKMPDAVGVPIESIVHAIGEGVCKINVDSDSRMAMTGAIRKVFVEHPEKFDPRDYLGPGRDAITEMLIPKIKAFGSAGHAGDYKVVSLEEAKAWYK
Excerpt: Assay Provider: Osnat Herzberg, University of Maryland
The objective of this project is to obtain compounds that inhibit Giardia lamblia growth. G. lamblia is a human pathogen which afflicts impoverished nations; it is the most common cause of outbreaks of diarrhea in the United States. During the course of our study of potential drug targets in Giardia, we have identified the Class II (Zn2+ functions in electrophilic catalysis) fructose-1,6-bisphosphate aldolase (FBPA) as an excellent candidate for drug targeting. FBPA is a key glycolytic pathway enzyme, essential for G. lamblia survival. The human FBPA belongs to the Class I aldolases, which have a different substrate binding site structure and a radically different catalytic mechanism (employing a lysine-Schiff base intermediate). Therefore, affinity-based or mechanism-based inhibitors of the Giardia FBPA are expected not to interfere with the catalytic function of the human FBPA.
A glyceraldehyde-3-phosphate dehydrogenase/triose phosphate isomerase/NAD/arsenate coupled assay was adapted to the 1536-well HTP format for use in the primary screen. This was done by coupling it to a diaphorase/resazurin/resorufin reaction that can be monitored by fluorescence (excitation, 544 nm; emission, 590 nm). Compounds identified in this screen will be further evaluated by coupling the glycerol-3-phosphate/triose phosphate isomerase/NADH assay to a phenazine methosulfate/tetranitroblue tetrazolium color reaction. False positives due to the dehydrogenases and diaphorase inhibition will be eliminated, and selectivity assay will triage inhibitors of mammalian triose phosphate isomerase and the Class I FBPA. G. lamblia FBPA inhibitors identified by the in vitro analyses will be examined for growth inhibition of Giardia trophozoites, and for cytotoxicity in human cells.
Step,Parameter,Value,Description
1,Enzyme reagent,2 uL,40 nM FBPA
2,Compound,23 nL,3.68 nM-57.5 uM final concentration
3,Time,10 min,RT Incubation
4,Substrate/detection Reagent,2 uL,Substrate + enzyme coupling system + AmpLite Red kit
5,Time,20 min,RT Incubation
6,Detector,525 nm/598 nm (Fluorescence),ViewLux Fluorescence Read (Read 1)
1,Medium-binding black solid-bottom Kalypsys plates. FRD or Kalypsys dispenser, 2 uL of FBPA enzyme. Bottle kept at 4C.
2,Compound Library (10 mM ,1:5 dilution). Pin-transferred for a [final] range of 3.68 nM-57.5 uM.
4,FRD or Kalypsys dispenser, 2 uL of reaction mixture. Bottle kept at 4C and covered in foil to protect from light.
6,ViewLux Protocol 1194; Excitation filter wheel A (525/20 Pol; BODIPY TMR FP), Emission filter wheel B (598/25 S; BODIPY TMR FP S).
Keywords: Fructose-bisphosphate aldolase, FBPA , Giardia lamblia , Giardia, HTS, Inhibitors
Note: nearly all actives have a fitted effect of over 55% in size.
Potency is the fitted concentration of half-maximal effect.

| Structure (SMILES) | Potency |
| --- | --- |
| Cc1ccc(S(=O)(=O)N(CCCN(C)C)Cc2ccc3c(c2)OCO3)cc1 | inactive |
| Clc1cccc(CN2COc3c(cc(Cl)c4cccnc34)C2)c1 | 17.7 µM (active) |
| Brc1ccc(OCCn2ccnc2)cc1 | inactive |
| C=CCc1cc(C)ccc1OCCCn1ccnc1 | 25.1 µM (active) |
| COc1ccc(C2c3[nH]c4ccccc4c3C[C@H]3C(=O)N(CC(C)C)CC(=O)N23)c(OC)c1 (some centres undefined) | inactive |
| Cc1nc(N2CCOCC2)sc1C(=O)NN | 12.6 µM (active) |
| Cc1cc(C)cc(NC(=O)C2CCN(c3nc(C)cc(C)n3)CC2)c1 | inactive |
| Cc1cnc(NC(=O)CSc2nnc(-c3ccccc3)n2Cc2ccccc2)s1 | inactive |
| COc1ccc(C(=O)NCCSc2ccccc2C)cc1 | inactive |
| COc1ccc(C(=O)NNS(=O)(=O)c2ccc(C)cc2)cc1 | inactive |
| CCOCCOC(=O)C1=C(C)NC(=O)NC1c1ccc2c(c1)OCO2 (centres undefined) | inactive |
| CCNC(=O)N1CCCC(C(=O)c2ccc(-c3ccccc3)cc2)C1 (centres undefined) | inactive |
| CCOC(=O)C1(Cc2cccc(OC)c2)CCCN(C(=O)CCSC)C1 (centres undefined) | inactive |
| COC(=O)C1=CN(c2ccc(F)c(F)c2)C=C(C(=O)OC)C1c1ccc([N+](=O)[O-])cc1 | inactive |
| O=C(O)c1c(NC(=O)N2CCCC2)sc2c1CCCC2 | inactive |
| CN1CCN(CCCCOc2cccc3ccccc23)CC1 | inactive |
| CCc1nnc(NC(=O)CSc2nnc(-c3ccncc3)n2Cc2ccccc2)s1 | inactive |
| CCNC(=O)CC1C(=O)N(c2ccc(OC)cc2)C(=O)N1CCOC (centres undefined) | inactive |
| Cc1ccc(CC2CC(=O)N(c3nc(C)cc(C)n3)C2=O)cc1 (centres undefined) | inactive |
| COC(=O)N1CCC2(CCCN(Cc3ccccc3OC)C2)CC1 | inactive |
| COc1cc(NC(=O)C2=CC(c3ccc(C)cc3)=NS(=O)(=O)N2C)cc(OC)c1OC | inactive |
| Oc1cc(O)c2c(c1)OC(c1ccc(O)c(O)c1)C(O)C2 (centres undefined) | 9.98 µM (active) |
| Cc1cccc(N(Cc2ccccc2)C(=O)c2ccccc2F)c1 | inactive |

| Structure (SMILES) | Potency |
| --- | --- |
| S=C(c1ccccc1)N1CCCC1 | inactive |
| CC(NC(=S)NNS(=O)(=O)c1ccc(C(C)(C)C)cc1)c1ccccc1 (centres undefined) | inactive |
| COc1ccc(-c2ccc(C3C4C=CCCC4(C)C(=O)N3Cc3ccccc3)c(F)c2)cc1OC (centres undefined) | inactive |
| Cc1cc(C)n(-c2ccc(Cl)c(C(=O)O)n2)n1 | 15.8 µM (active) |
| CCOc1cccc(NC(=O)C2CCCN(S(=O)(=O)c3ccc(OC)cc3)C2)c1 (centres undefined) | inactive |
| Cc1ccc(O)c(/C=N/NC(=O)COc2ccc3c(C)cc(=O)oc3c2)c1 | inactive |
| CC1CCCN(CCOCCOc2ccccc2-c2ccccc2)C1 (centres undefined) | inactive |
| COc1ccc(CNCCc2c[nH]c3ccccc23)cc1OC | 17.8 µM (active) |
| CC(=O)OCCN(CCCn1c(-c2ccncc2)nc2ccccc21)c1nc(-c2ccc(C)cc2)cs1 | inactive |
| COc1cc(C(=S)N2CCOCC2)cc(OC)c1OC(=O)c1ccc([N+](=O)[O-])cc1[N+](=O)[O-] | inactive |
| CNC(=S)N/N=C/c1ccc(N2CCOCC2)s1 | 12.6 µM (active) |
| Nc1c(C(=O)NCc2ccccc2)nnn1Cc1cccc(Cl)c1 | inactive |
| CS(=O)(=O)N1CCN(C(=O)Cc2ccccc2)CC1 | inactive |
| CCN(CC)Cc1c(C(=O)N/N=C/c2cccc(OCc3ccc(F)cc3)c2)nnn1-c1nonc1N | inactive |
| Cc1cc(=O)[nH]c(SCC(=O)Nc2ccc(Br)cc2)n1 | inactive |
| Cc1c(C)c(C)c2[nH]c(=S)[nH]c2c1C | inactive |
| Cc1cc(F)ccc1NC(=S)NCCc1ccccc1 | inactive |
| O=C(NC(=S)Nc1ccc(Cl)cc1Cl)C1CC1 | inactive |
| CC(CN1CCOCC1)OC(=O)c1ccc(C(C)(C)C)cc1 (centres undefined) | inactive |
| O=c1[nH]c(=O)n(-c2ccccc2)c(O)c1C=NC12CN3CN(CN(C3)C1)C2 | inactive |
| Cc1ccc2c(Cl)c(C(=O)NCCCn3ccnc3)sc2c1 | inactive |
| O=C(Nc1cccc(Cl)c1)c1cc(S(=O)(=O)N2CCCCC2)c[nH]1 | inactive |
| Cc1ccccc1NC(=O)C1CCN(C(=O)NC2CCCCC2)CC1 | inactive |

| Structure (SMILES) | Potency |
| --- | --- |
| CCc1ccc2c(c1)C(c1ccc([N+](=O)[O-])cc1)=NNC(c1ccccc1)=N2 | inactive |
| CCN(CC(=O)Nc1ccc(S(=O)(=O)N2CCCC2)cc1)CC(=O)Nc1cccc(OC)c1 | 5 µM (active) |
| Cc1cc(C)c2c(=O)[nH]c(SCC(=O)Nc3ccc(Br)cc3)nc2n1 | 31.6 µM (active) |
| CO/N=C(\C(=O)N[C@@H]1C(=O)N2C(C(=O)O)=C(COC(C)=O)CS[C@H]12)c1csc(N)n1 (stereo in doubt) | inactive |
| O=c1oc2ccccc2c(CNc2ccccc2)c1[N+](=O)[O-] | inactive |
| Cc1cccc(-n2c(O)c(C=Nc3ccccc3N)c(=O)[nH]c2=O)c1 | inactive |
| COCCNC(=S)Nc1cc(S(=O)(=O)N2CCOCC2)ccc1N1CCCCC1 | 2.81 µM (active) |
| Cc1ccc(OCC(=O)Nc2ccc3oc(=O)ccc3c2)cc1C | inactive |
| CCN(CC(=O)NC(=O)NCc1ccccc1)Cc1nc2ccccc2c(=O)[nH]1 | 17.7 µM (active) |
| COc1ccccc1CN1CC2(CCN(S(=O)(=O)c3ccccc3)CC2)C1 | inactive |
| O=C(/C=C/c1ccco1)NC(=S)Nc1ccccc1Br | inactive |
| COC(=O)c1cc(S(=O)(=O)N2CCN(c3cc(C)ccc3C)CC2)c[nH]1 | inactive |
| CC(C)CC(=O)N1CCN(Cc2cccc(Cl)c2)CC1 | inactive |
| Cc1cccc(NC(=O)CSc2nc3[nH]ncc3c(=O)[nH]2)c1 | inactive |
| COc1cc(CN2CCN(Cc3ccc(C)cc3)CC2)c([N+](=O)[O-])cc1OC | 5.61 µM (active) |
| COC(=O)CC1=NN(c2nc(C)cc(C)n2)C(=O)C1 | 5.61 µM (active) |
| Cc1nnc(SCC2=C(C(=O)O)N3C(=O)C(NC(=O)Cn4nc(C)c(Cl)c4C)C3SC2)s1 (centres undefined) | 22.3 µM (active) |
| CN1CCN(CCCCOc2ccccc2-c2ccccc2)CC1 | 19.9 µM (active) |
| COc1ccccc1/C=N/N1CCN(Cc2ccccc2Cl)CC1 | inactive |
| COc1ccccc1CC(=O)Nc1ccc(S(=O)(=O)N2CCCC2)cc1 | inactive |
| CCS(=O)(=O)Nc1ccc(C(=O)NCCSc2ccccc2)cc1 | inactive |
| O=C(NC(c1ccccc1)c1ccccc1)N1CCN(CCO)CC1 | inactive |
| O=C(c1ccccc1)N1CCN(C(=O)c2cc3nc(-c4ccccc4)cc(C(F)(F)F)n3n2)CC1 | inactive |
